Sampled rows, rich in hits. Any-hit rate of the full collection: about 3.1%.
uPA surface inh: inhibitors of cell surface uPA generation; 330,000 compounds, 0.31% hits; Potency, µM (titrated, usually from 38.3 µM), usual class: inhibitors; cell surface uPA generation assay, qHTS; active = well fitted inhibition curve with a large enough effect; inconclusive = small, poorly fitted or top-dose-only effect; inactive = no such curve, though single readings can be large or run the other way; tested in mouse RAW 264.7 cells; also: nearly all actives have a fitted effect of over 55% in size
DRD3 agonist: agonists of human D3 dopamine receptor; AID 652048; 410,000 compounds, 0.58% hits; D3R DiscoveRx beta-arrestin cells, luminescence, 90 min; max activation, %; P35462; in the data active = max activation above about 30%
Target sequence (P35462 whole entry, looked up): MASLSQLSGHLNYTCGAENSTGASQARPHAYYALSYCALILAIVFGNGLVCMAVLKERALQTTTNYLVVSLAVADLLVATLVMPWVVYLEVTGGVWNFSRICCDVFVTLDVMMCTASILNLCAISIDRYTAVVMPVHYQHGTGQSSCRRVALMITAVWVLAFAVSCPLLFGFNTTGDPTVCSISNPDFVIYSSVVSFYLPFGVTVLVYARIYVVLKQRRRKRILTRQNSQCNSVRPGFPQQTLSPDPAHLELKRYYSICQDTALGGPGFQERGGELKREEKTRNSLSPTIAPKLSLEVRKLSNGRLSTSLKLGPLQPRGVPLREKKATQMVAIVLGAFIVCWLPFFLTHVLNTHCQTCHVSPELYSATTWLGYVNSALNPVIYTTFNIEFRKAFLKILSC
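Cells at 1500/well, incubated overnight, then treated with pinned compounds (dopamine as control) for 90 min at 37 degrees C. DiscoveRx reagent added for 30 - 60 minutes at room temperature; luminescence read.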
DRD3 antagonist: blocks the human D3 dopamine receptor; P35462; D3R cells, DiscoveRx beta-arrestin luminescence, antagonist mode; stronger effect = lower value; 360,000 compounds, 2.5% hits; max response, negative = inhibition, %; in the data active = max response below about -50%; inconclusive = no clear call, values can overlap the other calls
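Cells plated overnight at 1500 cells/well, then exposed to library compounds with dopamine controls for 90 minutes at 37 degrees C. DiscoveRx reagent added for 30–60 minutes at room temperature; luminescence read, quantitative HTS format.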
RGS4 inhibitor: blocks human RGS4-accelerated GTP hydrolysis; Transcreener GDP fluorescence polarization, RGS4-accelerated GTP hydrolysis; 390,000 compounds, 0.039% hits; Potency, µM (top dose mostly 114 µM), most hits filed as inhibitors; AID 504845; active = well fitted inhibition curve with a large enough effect; inconclusive = small, poorly fitted or top-dose-only effect; inactive = no such curve, though single readings can be large or run the other way; also: nearly all actives have a fitted effect of over 75% in size
Target sequence (P49798 whole entry, looked up): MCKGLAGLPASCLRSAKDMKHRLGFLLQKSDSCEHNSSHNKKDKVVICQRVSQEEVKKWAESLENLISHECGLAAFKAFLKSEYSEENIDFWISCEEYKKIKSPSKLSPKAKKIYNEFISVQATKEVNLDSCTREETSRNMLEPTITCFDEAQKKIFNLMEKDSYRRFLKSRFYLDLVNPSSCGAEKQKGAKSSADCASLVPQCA
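MLSMR compounds (23 nl, pin-transferred) preincubated 10 min at room temperature with a 500nM (2x) first reagent, then RGS4 at 900nM (2x) plus Transcreener GDP mix added; fluorescence polarization (620/688 nm) read before and after 90 min at 30 °C.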
Large screens that a line does not name were inactive.

CSCCCN1CCCC(CO)(Cc2ccc(F)cc2)C1 (configuration not stated)	none
CC(C)c1ccc(/C=C/C(=O)Nn2cnnc2)cc1	none (no result: uPA surface inh, DRD3 agonist, DRD3 antagonist)
O=C(NN=C(c1ccccc1)c1ccccn1)c1ccccc1	DRD3 antagonist -56.2
O=C(NCCSCc1ccc(Cl)cc1)C1CCN(S(=O)(=O)Cc2ccccc2)CC1	none (no result: uPA surface inh, DRD3 antagonist)
CC(C)N(Cc1ccccc1)c1ncnc2c1nnn2C	none (no result: uPA surface inh, DRD3 antagonist)
CCCn1nc(NS(C)(=O)=O)c2cc3cccc(C)c3nc21	DRD3 antagonist -53
C/C(=N\NC(=O)C(c1ccccc1)c1ccccc1)c1ccccn1	DRD3 antagonist -76
CCN(CC)CCCNC(=O)C1c2ccccc2Oc2ccccc21	none
C[C@@H](NC(=O)c1nc[nH]c1C(=O)OCc1ccccc1)c1ccccc1	none
CCOCCCNC(=S)NC1CC2CCC(C1)N2Cc1ccccc1 (configuration not stated)	DRD3 antagonist -62
CCOC(=O)C1=C(SCC)c2cc3c(n2C1=O)CCCC3	DRD3 antagonist -56.7
Cc1ccc(-n2ncc3c(N4CCC(C)CC4)ncnc32)cc1C	none (no result: uPA surface inh, DRD3 antagonist)
Cc1nn(-c2ccccc2)c(NC(=O)c2cccs2)c(-c2ccccc2Cl)c1=O	DRD3 antagonist -59
CC1CCN(c2ccc(-c3cccs3)nn2)CC1	uPA surface inh 0.89µM
COc1cc(-c2noc(-c3ccc(N(C)C)c([N+](=O)[O-])c3)n2)cc(OC)c1OC	none (no result: uPA surface inh, DRD3 antagonist)
[N-]=[N+]=Nc1ccc(C(=O)CSC[C@H](NC(=O)CC[C@H](N)C(=O)O)C(=O)NCC(=O)O)cc1	RGS4 inhibitor 3.4µM (no result: uPA surface inh, DRD3 agonist, DRD3 antagonist)
C/C(=N\NC(=O)C(c1ccccc1)c1ccccc1)c1ccc(O)cc1	none
Cc1cc(C)c(C#N)c(SCCS(=O)(=O)Cc2ccccc2)n1	DRD3 antagonist -84.4
CC(=O)Nc1ccc(NC(=O)COc2c(C)cc(Br)cc2C)cc1	none
CC(=O)N1N=C(c2ccc(NS(=O)(=O)c3ccccc3)cc2)CC1c1ccco1 (configuration not stated)	uPA surface inh 0.708µM
CNC(=O)/C(C#N)=C/c1c(N2CCN(c3cccc(Cl)c3)CC2)nc2c(C)cccn2c1=O	DRD3 antagonist -57
NC(c1csc(Nc2ccc(C(F)(F)F)cn2)n1)C1CCCCC1 (configuration not stated)	DRD3 antagonist -53 (no result: uPA surface inh, RGS4 inhibitor)
COc1ccc(CNc2ncnc3c2c(-c2ccccc2)cn3-c2ccccc2)cc1	none (no result: uPA surface inh, DRD3 antagonist)
CCOC(=O)N1CCN(S(=O)(=O)c2ccc(C(=O)Nc3nnc(C)o3)cc2)CC1	DRD3 antagonist -51
COc1ccc(CC(CC(=O)O)C(=O)Nc2ccc(Cl)c(Cl)c2)cc1 (configuration not stated)	none
CCOc1ccc(NC(=O)CSc2cc(C)c3ccccc3n2)cc1	none (no result: uPA surface inh, DRD3 antagonist)
COc1ccc(NC(=O)C2CCN(C(=O)Nc3ccccc3)CC2)cc1S(=O)(=O)N(C)C	DRD3 antagonist -66.6
CCCCN(C)C(=O)C1CCN(Cc2ccc(OCc3ccccc3)cc2)CC1	DRD3 antagonist -67.9
Cn1nnc(NC(=S)NC(=O)c2cc3ccccc3o2)n1	none
COC(=O)c1ccccc1NC(=O)CCCn1c(C)c2cnn(-c3ccccc3)c(=O)c2c1C	none (no result: uPA surface inh, DRD3 antagonist)
COCCNC(=O)c1cc(Sc2ccc(F)cc2F)nc2ccccc12	none (no result: uPA surface inh, DRD3 antagonist)
C[C@@H](NC(=O)c1nc[nH]c1C(=O)NCC(=O)OCc1ccccc1)c1ccccc1	DRD3 agonist 47
COc1ccc(OCC(=O)Nc2cc(-c3nc4ccccc4o3)ccc2Cl)cc1	none (no result: uPA surface inh, DRD3 antagonist)
Cc1nc2nncn2c(Nc2ccccc2)c1C	none (no result: uPA surface inh, DRD3 antagonist)
CCc1ccccc1NC(=O)c1ccc2c(c1)CCCN2S(C)(=O)=O	none (no result: uPA surface inh, DRD3 antagonist)
O=C(C[n+]1cccc(CNC(=O)c2ccc(OC(F)F)cc2)c1)Nc1ccc(F)cc1	none
COCc1nnc(NS(=O)(=O)c2ccc(OC)cc2)s1	none
Cc1cccc(N2CCN(C(=O)c3cn(CC(C)C)c(=O)c4c3c3ccccc3n4C)CC2)c1C	DRD3 agonist 30 (no result: uPA surface inh, DRD3 antagonist)
CCCCN(C(=O)CSc1nnc2ccccn12)c1c(N)n(Cc2ccccc2)c(=O)[nH]c1=O	none
O=C(NCc1ccco1)c1ccc(Cn2c(SCc3ccc(F)cc3)nc3cccnc32)cc1	none (no result: uPA surface inh, DRD3 antagonist)
O=C(CCN1C(=O)c2ccccc2C1=O)NCCC1=CCCCC1	none (no result: uPA surface inh)
Cc1ccc2c(c1)-c1c(cnn1CC(=O)O)CO2	none
Cc1cccc(-c2n[nH]c(=S)n2/N=C/C=C/c2ccco2)c1	DRD3 antagonist -98, RGS4 inhibitor inconclusive
C/C(=N\NC(=O)c1ccc(Cl)c(Cl)c1)c1ccccn1	DRD3 antagonist inconclusive
O=C(ONC(=O)C1CCCCC1C(=O)NOC(=O)c1ccccc1)c1ccccc1 (configuration not stated)	DRD3 agonist 82
CN(C)C(CNc1ccc(S(C)(=O)=O)cc1[N+](=O)[O-])c1ccccc1 (configuration not stated)	DRD3 antagonist -64
COc1ccc(C(=O)Nc2ccccc2C(=O)NCc2cccnc2)cc1	uPA surface inh 7.08µM
COc1ccc(N=Cc2nc(-c3ccco3)oc2O)cc1	DRD3 antagonist -52
Cc1cc(S(=O)(=O)c2ccc([N+](=O)[O-])cn2)ccc1Br	DRD3 antagonist -73
c1ccc(Cc2noc(CN3CCN(CCOc4ccccc4)CC3)n2)cc1	DRD3 antagonist -53.3
CS(=O)(=O)c1ccc(C(=O)OCC(=O)NC(=O)NC2CCCCC2)cc1[N+](=O)[O-]	none (no result: uPA surface inh, DRD3 agonist, DRD3 antagonist)
CCOC(=O)c1ccc(NC(=O)CC2C(=O)N(c3ccccc3)C(=O)N2Cc2ccc(C)cc2)cc1 (configuration not stated)	none (no result: uPA surface inh, DRD3 antagonist)
C=CCN1[C@@H](Cc2ccccc2)COCCS1(=O)=O	DRD3 antagonist -50
Cc1ccc2nc3c(c(N)c2c1)CCN3c1ccccc1	DRD3 antagonist -77
COc1ccc(CCNC(=O)CCCn2c(=O)c3ccccc3n(Cc3cccc(Cl)c3)c2=O)cc1OC	none (no result: uPA surface inh, DRD3 antagonist)
CC[C@H](C)C(=O)O[C@H]1CCC=C2C=C[C@H](C)[C@H](CC[C@@H]3C[C@@H](O)CC(=O)O3)[C@H]21	uPA surface inh 1.3µM
O=C(CN1CCN(c2ccccc2)CC1)Nc1cccc(C(F)(F)F)c1	DRD3 antagonist -50.2
O=C1CC(c2ccccc2)CC(O)=C1C=Nc1ccccc1Cl (configuration not stated)	DRD3 antagonist -81
O=C(CSc1nncn2c1cc1sccc12)Nc1ccccc1C(F)(F)F	none (no result: uPA surface inh, DRD3 antagonist)
S=c1[nH]nc(-c2cc(-c3ccccc3)n[nH]2)n1/N=C/c1ccccc1	none
